From PubChem BioAssay AID1460 (National Center for Advancing Translational Sciences (NCATS), 2008) come the findings set out here.

SMILES strings stand for the structures. In all, about 270,000 compounds went through this assay and about 5,800 (2.1%) were called active. About 16% were inconclusive and are not listed. The entries come from a sample that favours actives as a whole. Unmarked numbers belong to inactive results. The call rests on the fitted dose curve; in most records, active means well fitted inhibition curve with a large enough effect; inconclusive means small, poorly fitted or top-dose-only effect; inactive means flat fitted curve, though single readings scatter.
On the % scale 0 is the no-effect control and ±100 the full control effect; potency means the concentration at half of the fitted maximal effect.

The assay deals with Microtubule-associated protein tau (Homo sapiens) (UniProt P10636). Briefly: qHTS for Inhibitors of Tau Fibril Formation, Thioflavin T Binding. Further: nearly all actives have a fitted effect of over 55% in size. The settings on record: recombinant tau K18 P301L (four-repeat tau fragment), heparin-induced fibrillization, ThT fluorescence; series mostly up to 57.4 µM; activity, negative = inhibition: at the top concentration. The source says: NIH Molecular Libraries Probe Production Network [MLPCN]
Sequence of Microtubule-associated protein tau (Homo sapiens) (P10636 561-689 P618L limits assumed): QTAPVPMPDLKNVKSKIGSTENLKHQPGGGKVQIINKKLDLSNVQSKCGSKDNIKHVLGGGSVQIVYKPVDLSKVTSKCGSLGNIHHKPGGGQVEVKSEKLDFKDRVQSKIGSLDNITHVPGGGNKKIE
NIH Chemical Genomics Center [NCGC]
Assay Provider: Carlo Ballatore, University of Pennsylvania
The microtubule-associated protein tau is an abundant protein in the axons of neurons that stabilizes microtubules. With its ability to modulate microtubule dynamics, tau contributes directly or indirectly, to key structural and regulatory cellular functions. Particularly important is the influence tau exerts on axonal transport, which allows signaling molecules, trophic factors and other essential cellular constituents to travel along the axons. Under pathological conditions, tau becomes sequestered into insoluble aggregates called neurofibrillary tangles. This phenomenon is believed to have pathological consequences by promoting axonal transport deficits that ultimately lead to synaptic dysfunction and neuronal loss. To identify inhibitors of tau aggregation, a heparin-induced tau fibril formation assay was used that employed a recombinantly expressed fragment of tau, K18 (Q242-E372), bearing a P301L mutation (Gustke et al. 1994; Hong et al. 1998). This assay monitors tau fibrillization by Thioflavin T (ThT) fluorescence.
Gustke, N., B. Trinczek, et al. (1994). "Domains of tau protein and interactions with microtubules." Biochemistry 33(32): 9511-22.
Hong, M., V. Zhukareva, et al. (1998).
Li, W. and V. M. Lee (2006).
von Bergen, M., S. Barghorn, et al. (2001). "Mutations of tau protein in frontotemporal dementia promote aggregation of paired helical filaments by enhancing local beta-structure." J Biol Chem 276(51): 48165-74.
NCGC Assay Protocol Summary:
For screening, 2 uL/well human K18 P301L (15 uM unlabeled and 0.24 uM Alexa 594-labeled tau, final concentrations) in reagent buffer (100 mM sodium acetate pH 7) was dispensed into black solid 1536-well plates (Grenier) using a solenoid-based dispenser. Following transfer of 23 nL compound or DMSO vehicle by a pin tool, 2 uL/well heparin (20 uM final concentration) in reagent buffer was added and the plate centrifuged 15 s at 1000 RPM. Plates were incubated 6 hr at 37 C and then 1 uL/well ThT (30 uM final concentration) was added. After a 1 hr ambient incubation, the plates were read by an Envision (Perkin Elmer) to monitor ThT fluorescence (450/8 nm excitation and 510/23 nm emission).
Keywords: NIH Roadmap, MLPCN, MLI, MLSMR, NCGC, qHTS, tau, tauopathies, Alzheimer's disease, fibril, neurodegeneration, aggregation
Take `CN(C)/N=C/c1cc(Cl)cc([N+](=O)[O-])c1O`: the Potency was 15.8 µM (active).

`Cc1ccc(C)c(Oc2c(C(F)(F)F)oc3c(CN4CCN(C)CC4)c(O)ccc3c2=O)c1`: the “activity, negative = inhibition” value was 5.1%.

For the compound `O=C(NCc1cccnc1)C(=O)Nc1nc(-c2ccccc2)cs1`, the “activity, negative = inhibition” value is -2.55%.

As for `CCc1ccc(NC(=O)c2nn(-c3ccc(C)cc3)c(=O)n(C)c2=O)cc1`, the “activity, negative = inhibition” value is -10.4%.

As for `Cc1oc2ncnc(N3CCOCC3)c2c1C(=O)NCCc1ccccc1`, the “activity, negative = inhibition” value is 4.33%.

In the case of `CCC(=O)Nc1ccc(C)cc1-c1nc2ccccc2n(Cc2ccccc2)c1=O`, the “activity, negative = inhibition” value was 4.56%.

`CN(C)c1ccc(-n2cccc2/C=C2/SC(=Nc3ccc(F)cc3)NC2=O)cc1`: the “activity, negative = inhibition” value was -15.4%.

As to `Cc1ccc2nc(COc3cccc(NC(=O)Nc4ccc(C)c(Cl)c4)c3)cc(=O)n2c1`, the “activity, negative = inhibition” value was -13.6%.

With `Cc1ccc(-c2csc(NNC(=O)c3ccccc3)n2)cc1`, the Potency is 12.6 µM (active).

As to `O=C1c2ccccc2C2=Nc3ccccc3SC(c3ccccc3F)C12` (stereo not given), the Potency is 7.94 µM (active).

Regarding `Cc1ccc(-n2nc(C)c3c(C)cc(=O)n(CC(=O)Nc4ccc(C(C)C)cc4)c32)cc1`, the “activity, negative = inhibition” value is 20.4%.

For `Oc1ccc(N=Cc2c(O)ccc3ccccc23)cc1`, the Potency was 12.6 µM (active).

As for `COc1ccccc1NC(=O)C1=C(C)Nc2nc(SCC(=O)c3ccc(C)cc3)nn2C1c1ccccc1C` (stereo not given), the “activity, negative = inhibition” value is 14.7%.

Turning to `CCCCN(CC)CCCNC(=O)c1nn(C)c2c1CS(=O)(=O)c1ccccc1-2`, the “activity, negative = inhibition” value is 2.42%.

On to `COc1ccc(C2=NN(c3nc4ccccc4s3)C(=O)C2)cc1`, for which the Potency was 10 µM (active).

Regarding `CC(=O)c1ccc(NC(=O)c2nc(-c3ccc(C)cc3)n3c2CCCCC3)cc1`, the “activity, negative = inhibition” value is -9.51%.

In the case of `CCc1ccc(NC(=O)c2sc3nc4c(cc3c2N)CN(CC)CC4)cc1`, the Potency is 10 µM (active).

For `CCC(=O)Nc1ccc(C(=O)Nc2cccc(OC)c2)cc1`, the “activity, negative = inhibition” value was -2.56%.

`Cc1nonc1C(=O)N/N=C/c1ccc(O)cc1`: the “activity, negative = inhibition” value is -13.5%.

In the case of `CCc1ccc(NC(=O)CN2C(=O)CCSc3ccc(S(=O)(=O)N4CCCC4)cc32)cc1`, the “activity, negative = inhibition” value is 8.06%.

As to `COc1ccc(Cc2nc3ccc(C(=O)NCc4ccccc4C)cc3o2)cc1`, the “activity, negative = inhibition” value was -12.9%.

In the case of `CCOc1ccc(CNCc2c(C(=O)O)c(C)n(Cc3cccc(OC)c3)c2C)cc1OC`, the “activity, negative = inhibition” value is -12.9%.

With `COc1ccc(CNC(=O)c2cc3c(s2)-c2ccccc2OC3)cc1`, the “activity, negative = inhibition” value was -9.54%.

Turning to `Cc1ccc(N=C2NC(=O)/C(=C/C=C/c3ccco3)S2)cc1C`, the Potency is 4.47 µM (active).

Regarding `O=[N+]([O-])c1cccc(Nc2c3ccccc3nc3ccccc23)c1`, the “activity, negative = inhibition” value was -7.21%.

For the compound `O=C(Nc1nc(-c2ccncc2)cs1)C1COc2ccccc2O1` (stereo not given), the Potency was 28.2 µM (active).

For the compound `c1ccc(-n2nnnc2N2CCOCC2)cc1`, the “activity, negative = inhibition” value is 4.05%.

As to `O=C(Oc1ccccc1C(=S)N1CCCCC1)c1cc([N+](=O)[O-])cc([N+](=O)[O-])c1`, the Potency is 25.1 µM (active).

In the case of `COc1ccc(C)cc1NC(=O)C(=O)NCCc1sc(-c2cccc(C)c2)nc1C`, the “activity, negative = inhibition” value was -12.3%.

Take `O=C(Nc1ccc2nc(SCCOc3ccccc3Cl)sc2c1)c1ccco1`: the “activity, negative = inhibition” value is 5.98%.

Turning to `COc1cc2c(cc1OC)C(COc1ccc(F)cc1)N(C(=O)c1ccccc1F)CC2` (stereo not given), the “activity, negative = inhibition” value was -8.13%.

With `O=c1cc(-c2ccccc2)nc(N2CCCCC2)[nH]1`, the “activity, negative = inhibition” value was 0.526%.

On to `Cc1cc(F)ccc1NS(=O)(=O)c1ccc(-n2cccn2)cc1`, for which the “activity, negative = inhibition” value is 0.124%.

`COc1ccc(-c2nc(Cn3c(=O)cc(C)c4c(C)nn(-c5ccccc5)c43)c(C)o2)c(OC)c1`: the “activity, negative = inhibition” value was -0.776%.

For `COc1cccc(C(=O)Nc2ccc(-c3cc(C(F)(F)F)nn3-c3ccccc3)cc2)c1`, the “activity, negative = inhibition” value was -2.4%.

On to `C=CCNC(=S)NNC(=O)c1cc(Cl)ccc1OC`, for which the “activity, negative = inhibition” value is -14.5%.

`Cc1c(NC(=O)CCC2CCCCC2)cc(C(=O)N2CCOCC2)cc1[N+](=O)[O-]`: the “activity, negative = inhibition” value is -8.07%.

Turning to `CCOc1ccc(/C=N/NC(N)=S)cc1`, the “activity, negative = inhibition” value is -8.57%.

In the case of `COC/C=C/C1=CC2=CC(=O)C(C)(OC(=O)CCC(=O)OC)C(=O)C2=CO1` (stereo not given), the Potency was 15.8 µM (active).

Consider `CC(C)Cn1c(=O)c2ccccc2n2c(-c3cccc(Cl)c3)nnc12`, for which the “activity, negative = inhibition” value is -17.1%.

With `CCOc1ccc(C2C(=O)N(C3CCCCC3)CC(=O)N2CCC2=CCCCC2)cc1OC` (stereo not given), the “activity, negative = inhibition” value is 0.595%.

On to `CCC(C)(C)NC(=O)C1c2ccccc2Oc2ccccc21`, for which the “activity, negative = inhibition” value was -0.856%.

For `Oc1ccc2ccccc2c1N=Nc1nccs1`, the Potency is 7.94 µM (active).

Turning to `CCC1S/C(=N/N=C/c2ccco2)NC1=O` (stereo not given), the “activity, negative = inhibition” value was 0.34%.

As for `Cc1ccc2c(c1)N(CC(=O)NCCCN1CCCCC1)C(=O)c1cccnc1O2`, the “activity, negative = inhibition” value was 5.5%.

As to `CCOc1ccc(NC(=O)Cn2c(=O)n(CCCC(=O)NCc3ccc4c(c3)OCO4)c(=O)c3ccccc32)cc1`, the “activity, negative = inhibition” value is 4.7%.

`CCOc1ccc(/C=N/NC(=O)C(C)Sc2ccccn2)cc1OCC` (stereo not given): the “activity, negative = inhibition” value is -11%.

For the compound `COc1ccc(SCc2cc(=O)c3ccc(C)c(C)c3[nH]2)cc1`, the “activity, negative = inhibition” value was -4.47%.

In the case of `COCCn1c(C)cc(C2=NNC(=Nc3ccc(F)cc3)SC2)c1C`, the “activity, negative = inhibition” value is -6.48%.

Regarding `CCOc1cc(C2C(C(=O)OC)=C(C)NC3=C2C(=O)c2ccccc23)ccc1O` (stereo not given), the Potency was 14.1 µM (active).
